An excerpt weighted towards active compounds, which were near 2.9% of everything screened.
IP6K1 inhibitor: IP6K1 kinase inhibition; AID 1645851; activity change, % (series mostly up to about 58 µM); 140,000 compounds, 0.81% hits; IP6K1 kinase, ADP-Glo luminescence, 2 h; active compounds read low; in the data active = activity change below about -25%; also: % is scaled to controls: 0 for no effect and ±100 for the full control effect
Target sequence (Q92551 whole entry, looked up): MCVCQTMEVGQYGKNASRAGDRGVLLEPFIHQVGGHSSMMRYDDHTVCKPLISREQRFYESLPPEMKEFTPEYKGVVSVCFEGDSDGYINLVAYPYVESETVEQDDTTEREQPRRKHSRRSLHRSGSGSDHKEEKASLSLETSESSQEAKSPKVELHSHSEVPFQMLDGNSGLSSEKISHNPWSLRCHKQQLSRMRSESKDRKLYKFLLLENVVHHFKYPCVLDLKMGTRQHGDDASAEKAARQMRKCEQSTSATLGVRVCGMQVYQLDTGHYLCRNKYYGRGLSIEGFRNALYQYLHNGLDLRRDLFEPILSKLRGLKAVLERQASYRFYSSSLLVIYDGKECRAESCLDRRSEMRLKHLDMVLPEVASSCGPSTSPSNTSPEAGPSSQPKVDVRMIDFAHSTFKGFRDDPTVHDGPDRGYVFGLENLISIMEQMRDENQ
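ADP-Glo luminescence measures ADP made by human IP6K1 during a 2 h RT reaction with ATP/IP6 (mix at 1.3 mM/130 uM); top library doses 57.5 and 19.1 uM final.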
HEK293 viab: cell viability loss counter-screen; HEK-293-SNCA-luc viability, GF-AFC fluorescence, 24 h; Potency, µM (top dose mostly 57.1 µM), inactives show top-dose activity change, negative = cytotoxicity, usual class: cytotoxic; 150,000 compounds, 0.12% hits; AID 1671193;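 also: potency is read from the fitted curve at half-maximal effect; 0% = DMSO-treated cells and -100% = medium-only wells without cells; nearly all actives have a fitted effect of over 30% in size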
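Cytotoxicity counterscreen: after 24 h compound treatment of genome-edited SNCA-luciferase HEK-293 cells, live-cell protease substrate GF-AFC read by fluorescence after 30 min; activity scaled between DMSO (0%) and medium-only (-100%), curves Hill-fitted.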
SNCA expr inhib: inhibitors of alpha-synuclein (SNCA) gene expression; AID 1671194; HEK-293 SNCA-luciferase knock-in, luminescence, 24 h; Potency, µM (top dose mostly 57.2 µM), without a hit: at the highest dose activity change, negative = inhibition, most hits filed as inhibitors; 140,000 compounds, 0.17% hits;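 also: potency is read from the fitted curve at half-maximal effect; plate controls were DMSO cells for no effect and cell-free wells for full effect; nearly all actives have a fitted effect of over 45% in size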
KDM5B inh: inhibitors of human KDM5B histone demethylase; Q9UGL1; KDM5B demethylase, FDH-coupled NADH fluorescence (FDH is formaldehyde dehydrogenase); 220,000 compounds, 2.6% hits; AID 1347165; Potency, µM (doses to about 57.7 µM), actives largely listed as inhibitors; also: potency is read from the fitted curve at half-maximal effect; 0% is about no effect; nearly all actives have a fitted effect of over 70% in size
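Measured: NADH fluorescence change, 30 min, RT. System: KDM5BΔAP 200 nM final, H3K4me3 peptide, α-KG, Fe(II), ascorbate, NAD⁺ plus FDH, pH 7.5 HEPES. Compounds: titrated, 10 min pre-incubation with enzyme.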
An asterisk follows results filed as active; i = inactive; ? = inconclusive; · = no result given; [ ] = remark or other dose. Unless noted, calls follow the shape of the dose curve; as a rule, active = well fitted curve in the direction sought with a large enough effect; inconclusive = small, poorly fitted or top-dose-only effect, or another doubt; inactive = no such curve, though single readings can be large; an effect the other way counts as inactive or inconclusive.

SMILES | IP6K1 inhibitor | HEK293 viab | SNCA expr inhib | KDM5B inh
N#Cc1c(SCC(=O)Nc2ccccc2)nc(N2CCCC2)c2c1CCCC2 | · | · | · | i
Cc1cccc(C(C)C)c1NC(=O)Cc1c[nH]c2ccccc12 | · | · | · | i
Cc1nnsc1C(=O)Oc1ccc(C#N)cc1 | -20 | -10% | 8% | ?
Cc1nnc2ccc(N3CCCC(NC(=O)c4ccc(Cl)cc4)C3)nn12 (stereo not drawn) | -9 | · | · | ·
c1cnc2nc(C3CCNC3)[nH]c2c1 (stereo not drawn) | 5 | -8%[87.6 µM] | -19%[87.6 µM] | ?
Cc1ccc(N2CC(NC(=O)c3ccc(Br)o3)CC2=O)cc1C (stereo not drawn) | -13 | -11% | -11% | i
COc1ccc(N2CCCCS2(=O)=O)cc1S(=O)(=O)NCCc1ccccc1F | · | · | · | i
CCCc1noc(-c2cccn3c(CNC(=O)C4CCC4)nnc23)n1 | 3 | -3% | 13% | 28µM*
O=C(c1ccc(Cn2nnc3ccccc32)cc1)N1CCN(S(=O)(=O)c2ccc(F)cc2)CC1 | · | · | · | i
Cn1ccc(NC(=O)c2cc(-c3ccccc3F)cc3c2OCCN3Cc2cccnc2)n1 | -17 | -19% | -39% | 28µM*
COc1ccc(-c2cc3c(=O)n(CCNC(=O)c4ccsc4)ccn3n2)cc1 | -5 | -11% | 16% | 22µM*
Cc1ccc(C(=O)NCc2nnc3cc(-c4nc(C5CC5)no4)ccn23)cc1 | -2 | -3% | -6% | ?
Cc1ccc(CN2CCCC3(COc4ccccc4C(=O)N3)C2)cc1 (stereo not drawn) | 7 | 7%[87.6 µM] | 2%[87.6 µM] | 35µM*
COc1ccc(-c2cnc3n[nH]c(-c4ccc(F)cc4C)c3n2)cc1OC | 17 | 8%[87.6 µM] | -15%[87.6 µM] | 32µM*
O=C(NC1CCCCCC1)c1ccc2oc(-c3ccnc(Cl)c3)nc2c1 | 12 | 9% | 26% | ·
C=CCN1C[C@@H]2C[C@@H](C(=O)OCC)N(C(=O)c3ccc(C)cc3)c3cccc(c32)C1=O | 16 | ? | 2%[25.6 µM] | ·
CO[C@@H]1COCC[C@H]1NC(=O)CCc1ccc(-c2ccc(Cl)cc2)[nH]1 | -8 | -1% | -1% | 28µM*
C[S+](=O)([O-])c1cccc(CN2CC(COc3ccccc3)C3(C2)CN(c2ccccc2)C3)c1 (stereo not drawn) | -9 | -13% | ? | 35µM*
CN1CCC(Cn2ccc3c(N4CCOCC4)nc(-c4cccc5[nH]ccc45)cc32)CC1 | -1 | ? | -26%[87.6 µM] | 7.9µM*
COc1cccc(N2C(=O)NC(=NC3CCCC3)C23CCN(C(=O)c2ccccc2F)C3)c1 (stereo not drawn) | 7 | -10% | 1% | i
CC(C)c1ccc(CC(=O)N2CCCc3ncc(C(=O)Nc4cccc(C(F)(F)F)c4)cc32)cc1 | 7 | -25% | -17% | 25µM*
O=C(c1cccnc1)N1CCC(OC2CCN(Cc3cccnc3)CC2)CC1 | 3 | -4% | 1% | i
O=[S+]1([O-])NCC2(CCCN(Cc3ccc(Cl)cc3)C2)Oc2ncccc21 (stereo not drawn) | 18 | -3% | -13% | 79µM*
CNC(=O)c1cc(C2CC2)nc2c1c(C1CCN(C(=O)N(C)C)CC1)nn2C | -7 | · | · | ·
COc1cc(OC)cc(C(=O)N2CCC(c3nc(C4CCOC4)no3)CC2)c1 (stereo not drawn) | 19 | 11% | 8% | i
SMILES | IP6K1 inhibitor | HEK293 viab | SNCA expr inhib | KDM5B inh
CCc1noc(-c2ccn3c(CNC(=O)CCc4ccc(OC)cc4)nnc3c2)n1 | 13 | 3% | 4% | ?
Cc1cccc(CNS(=O)(=O)c2csc(C(N)=O)c2)c1 | -8 | 10% | ? | i
O=C(CN1CCN(c2ccc(C(F)(F)F)cn2)CC1)NC1CC1 | · | · | · | i
NC(=O)CO[C@@H]1CO[C@H]2[C@@H]1OC[C@@H]2NC(=O)Nc1ccccc1 | -1 | 2%[87.6 µM] | 5%[87.6 µM] | i
COCCOC1CN(C2CCN(C(=O)c3cccc4[nH]ccc34)CC2)C12CCCCC2 (stereo not drawn) | 0 | 8% | 21% | 22µM*
CCOc1ccc(C(=O)Nc2cc(C)ccn2)c(OCC)c1 | · | · | · | i
Clc1ccc2ncc(-c3cccc(NC4CNC4)n3)n2c1 | -4 | -30% | 0.61µM* | ·
COCCn1c(C)cc(C(=O)C(=O)Nc2nnc(COc3ccc(C)cc3)s2)c1C | · | · | · | i
CC(C)c1ccc(CNCCN2CCCC2)cc1 | · | · | · | i
Brc1ccc(-c2ccnc3ncnn23)s1 | -4 | -3% | 38% | i
O=C(Cc1ccc(F)cc1)N1CCCN(CCc2ccccc2)c2ccccc21 | 27 | -3% | -16% | ·
Cc1ccc(C(O)CNC(=O)Nc2c(C)cccc2C)cc1 (stereo not drawn) | · | · | · | i
CC(=O)Nc1cc(-c2cc(C(=O)NCc3cc(C)on3)c3c(c2)N(C)CCO3)ccn1 | -22 | -15%[87.6 µM] | 3%[87.6 µM] | i
O=C(Nc1ccc(Cl)nc1)c1ccn2cncc2c1 | 7 | 6%[87.6 µM] | 48%[87.6 µM] | i
CN(C)C(=O)c1ccnc(-c2nnc3ccc(NCCN4CCOCC4)nn23)c1 | -3 | 10%[87.6 µM] | -6%[87.6 µM] | 35µM*
CN(C)CCNC(=O)c1nc2nc(-c3ccccc3)c(-c3ccccc3O)cc2n1C | -1 | -2%[87.6 µM] | 33%[87.6 µM] | ?
CCOC(=O)c1cc(NC(=O)CC2CCCC2)cc(C(=O)OCC)c1 | · | · | · | i
CS(=O)(=O)CC(O)c1cc2n(n1)CCN(c1cncc(C(N)=O)n1)C2 (stereo not drawn) | 11 | 2% | -9% | 25µM*
CCCOC1CCCN(C(=O)c2ccc3nc(-c4ccc(F)cc4)cn3c2)C1 (stereo not drawn) | 27 | 5% | 23% | 28µM*
CCn1cc(C(=O)N[C@@H]2COCC[C@@H]2OCC2CC2)c(=O)c2ccc(C)nc21 | -9 | 4% | -2% | i
CN(C)C(=O)c1cc(-c2ccccc2F)cc2c1OCCN2Cc1cccnc1 | -18 | -13%[87.6 µM] | ? | i
CCCCS(=O)(=O)N1CCCC2(C1)Nc1cccnc1NC2=NCc1ccccc1 (stereo not drawn) | 3 | -9% | 30% | 28µM*
O=c1cc(CN2CCN(CCO)CC2)c2cc(O)c(-c3ccccc3)cc2o1 | · | · | · | i
CCS(=O)(=O)c1ncc(Cl)c(C(=O)Nc2ccccc2)n1 | -7 | 7.1µM* | 2.2µM* | ?
COc1ccc(C(=O)Nc2ccc(-c3noc([C@@H]4CCCN4CC4CCCCC4)n3)cn2)cc1 | -3 | -8% | -11% | 32µM*
SMILES | IP6K1 inhibitor | HEK293 viab | SNCA expr inhib | KDM5B inh
c1csc(CN2Cc3[nH]cnc3C[C@H]2c2nc(-c3ccc4ccccc4c3)no2)c1 | 33 | 3%[87.6 µM] | ? | 28µM*
NC(=O)Cn1ccc2cc(OCC3CCN(C(=O)CCc4ccccc4)CC3)cnc21 | -9 | -10%[87.6 µM] | -15%[87.6 µM] | 32µM*
CC(C)(O)Cn1c(NC(=O)c2ccc(-c3cn[nH]c3)s2)nc2cc(CN3CCOCC3)ccc21 | · | ? | 3.4µM* | ·
CCN(CC)CCCNC(=O)c1ccc2c(c1)NC(=O)C(CS(=O)(=O)Cc1ccc(F)cc1Cl)N2 (stereo not drawn) | -10 | 7% | 6% | ?
CCCC(=O)NC(C)C(=O)N1CCN(c2ccccn2)CC1 (stereo not drawn) | 7 | 13% | -8% | 25µM*
COCCN1C[C@H]2CN(Cc3ccc(C(=O)O)cc3)CCN2C1=O | 0 | 9%[87.6 µM] | 6%[87.6 µM] | i
Cc1noc(-c2ccn3c(CNC(=O)CCC4CCCC4)nnc3c2)n1 | 1 | -9% | 10% | 22µM*

Screens (PubChem)
